Data reported in PubChem BioAssay (Tox21).
“And” between values parts separate entries of the source, which are not always exact repeats. Equal values may be shown once. Inconclusive results are not listed. Entries that show only a call come without a potency. Some structures have more than one record in an assay (separate samples or runs), and their calls can disagree. The source made the active and inactive calls. Unless noted, calls follow the shape of the dose curve; as a rule, active = well fitted curve in the direction sought with a large enough effect in the repeat runs; inconclusive = weak or mixed curves; inactive = no such curve, though single readings can be large; an effect the other way counts as inactive or inconclusive.

Legend:
[1] = qHTS assay for small molecule agonists of the p53 signaling pathway (AID 651631; calls by dose curve; also: nearly all actives have a fitted effect of over 15% in size; also: potency is read from the fitted curve at half-maximal effect)
Method in brief: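 p53RE-bla HCT-116 cells; compounds 16 h, 37 °C; LiveBLAzer B/G FRET substrate 2 h RT; fluorescence intensity read-out, qHTS format.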

[2] = qHTS assay for small molecules that induce genotoxicity in human embryonic kidney cells expressing luciferase-tagged ATAD5 (AID 651632); also: nearly all actives have a fitted effect of over 15% in size; also: potency is read from the fitted curve at half-maximal effect
Method in brief: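 Cells were seeded at 2,000 per well, dosed with compound, and incubated 16 hr at 37C in 5% CO2. Luciferase activity was then quantified after a 30 min room-temperature incubation with Amplite.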

[3] = qHTS assay for small molecule agonists of the p53 signaling pathway - cell viability (AID 651633; calls by dose curve; also: nearly all actives have a fitted effect of over 30% in size; also: potency is read from the fitted curve at half-maximal effect)
Method in brief: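 Viability counter-read: CellTiter-Glo luminescence (30 min, room temperature) in the same p53RE-bla plates. These plates had been exposed to compounds for 16 h at 37 C.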

[4] = qHTS assay for small molecules that induce genotoxicity in human embryonic kidney cells expressing luciferase-tagged ATAD5 - cell viability (AID 651634; calls by dose curve; also: nearly all actives have a fitted effect of over 25% in size; also: potency is read from the fitted curve at half-maximal effect)
Method in brief: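 Cells (HEK293T, luciferase-tagged ATAD5) are seeded at 2,000 per well, dosed with compound or DMSO vehicle, and incubated 15.5 hr at 37C and 5% CO2. CellTiter-Fluor is added for 30 min before fluorescence is measured.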

[5] = qHTS assay for small molecule disruptors of the mitochondrial membrane potential - cell viability (AID 720634; calls by dose curve;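 also: human HepG2 liver cancer cells; series mostly up to about 83 µM; nearly all actives have a fitted effect of over 20% in size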)
Method in brief: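 Cytotoxicity was measured by ATP quantitation in HepG2 wells that had first been treated with compound for 1 hr and stained with m-MPI dye; CellTiter-Glo incubation was 30 min at room temperature.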

[6] = qHTS assay for small molecule disruptors of the mitochondrial membrane potential (AID 720635); also: potency is read from the fitted curve at half-maximal effect
Method in brief: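 Mitochondrial membrane potential tracked with Mito-MPS dye, red aggregates (ex 540/em 590 nm) against green monomers (ex 490/em 535 nm). Compound treatment 1 hr at 37C, dye 30 min in HepG2.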

[7] = qHTS assay to test for compound auto fluorescence at 590 nm (red) in HepG2 cells (AID 720674)
Method in brief: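 1 hr compound incubation on HepG2 cells, 37 C, 5% CO2; plate read ex 540 nm / em 590 nm; intensities reported as Rose Bengal sodium equivalents.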

[8] = qHTS assay to test for compound auto fluorescence at 535 nm (green) in HepG2 cells (AID 720675)
[9] = qHTS assay to test for compound auto fluorescence at 590 nm (red) in HEK293 cells (AID 720679)
Method in brief: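 Using HEK293 cells at 2,000 per well, the screen added 23 nL of each compound after cell attachment and incubated overnight (37C, 5% CO2). The plate reader then captured red-label fluorescence, Ex/Em 540/590nm.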

[10] = qHTS assay to test for compound auto fluorescence at 460 nm (blue) in HEK293 cells (AID 720678)
Method in brief: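 Measured: blue fluorescence (Ex 405/Em 460 nm) of compound-treated HEK293 cells, incubated overnight at 37C with 5% CO2 and scaled to triamterene equivalents.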

Row | Structure (SMILES) | Potency [1] | Potency [2] | Potency [3] | Potency [4] | Potency [5] | Potency [6] | Potency [7] | Potency [8] | Potency [9] | outcome [10]
1 | ClC/C=C/CCl | inactive | inactive | inactive | inactive | inactive | inactive | inactive | inactive | inactive | –
2 | C=CCCCCCCCCCC | inactive | inactive | – | inactive | inactive | inactive | inactive | inactive | inactive | –
3 | Cc1ccc(S(=O)(=O)NCl)cc1 | inactive | inactive | inactive | inactive | inactive | inactive | inactive | inactive | inactive | inactive
4 | O=[Se](O)O | 24.4 µM (active) and inactive | inactive | – | 687 nM (active) | inactive | 8.64 µM (active) and inactive | inactive | inactive | inactive | inactive
5 | CC(C)(Oc1ccc(Cl)cc1)C(=O)O | inactive | inactive | inactive | inactive | inactive | inactive | inactive | inactive | inactive | inactive
6 | C1CN(SSN2CCOCC2)CCO1 | inactive | inactive | inactive | inactive | inactive | 61.1 µM (active) | inactive | inactive | inactive | –
7 | C[C@]12CC[C@@H]3c4ccc(O)cc4CC[C@H]3[C@@H]1CC[C@@H]2O | 13.3 µM (active) and 19.3 µM (active) and 9.69 µM (active) | inactive | – | – | inactive | 26.6 µM (active) and 30.6 µM (active) and 17.2 µM (active) | inactive | inactive | inactive | –
8 | CC1=CC(C)(C)Nc2ccccc21 | inactive | inactive | inactive | inactive | inactive | inactive and 59.5 µM (active) | inactive | inactive | inactive | inactive
9 | Nc1ccc(O)c(N)c1 | inactive | inactive | inactive | 54.1 µM (active) and 61.1 µM (active) | inactive | 10.8 µM (active) and 4.86 µM (active) | inactive | inactive | inactive | –
10 | Brc1nc2ccccc2s1 | inactive | inactive | – | inactive | inactive | inactive | inactive | inactive | inactive | inactive
11 | OC[C@@H](O)[C@@H](O[C@@H]1O[C@H](CO)[C@H](O)[C@H](O)[C@H]1O)[C@H](O)[C@@H](O)CO | inactive | inactive | inactive | inactive | inactive | inactive | inactive | inactive | inactive | inactive
12 | C/C=C/C(=O)N(CC)c1ccccc1C | inactive | inactive | inactive | inactive | inactive | inactive | inactive | inactive | inactive | –
13 | O=C1CCc2ccccc2O1 | inactive | inactive | – | inactive | inactive | inactive | inactive | inactive | inactive | inactive
14 | O=C(O)CCCCCCCCCCCC(=O)O | inactive | inactive | – | inactive | inactive | inactive | inactive | inactive | inactive | inactive
15 | CC(C)=CCO | inactive | inactive | inactive | inactive | inactive | inactive | inactive | inactive | inactive | inactive
16 | COCCOCCOCCO | inactive | inactive | inactive | inactive | – | – | inactive | inactive | inactive | inactive
17 | CC1(C)OC(=O)NC1=O | inactive | inactive | inactive | inactive | inactive | inactive | inactive | inactive | inactive | inactive
18 | CCCCCCCCCCCCO | inactive | inactive | inactive | inactive | inactive | inactive | inactive | inactive | inactive | inactive
19 | O=C(O)c1ccc(O)cc1 | inactive | inactive | – | inactive | inactive | inactive | inactive | inactive | inactive | –
20 | C=C[C@@]1(C)CC(=O)[C@]2(O)[C@@]3(C)[C@@H](O)CCC(C)(C)[C@@H]3[C@H](O)[C@H](OC(C)=O)[C@@]2(C)O1 | inactive | 266 nM (active) and 122 nM (active) | inactive | inactive | inactive | 26.6 µM (active) | inactive | inactive | inactive | –
21 | CC(=O)[C@@]1(O)CC[C@H]2[C@@H]3C[C@H](C)C4=CC(=O)C=C[C@]4(C)[C@@]3(F)[C@@H](O)C[C@@]21C | inactive | inactive | inactive | inactive | inactive | – | inactive | inactive | inactive | inactive
22 | Cc1ccc(C)c(O)c1 | inactive | inactive | – | inactive | inactive | inactive | inactive | inactive | inactive | inactive
23 | CCO[Si](CCCNC(N)=O)(OCC)OCC | inactive | inactive | inactive | inactive | inactive | inactive | inactive | inactive | inactive | –

Row | Structure (SMILES) | Potency [1] | Potency [2] | Potency [3] | Potency [4] | Potency [5] | Potency [6] | Potency [7] | Potency [8] | Potency [9] | outcome [10]
24 | COC(=O)C(C)Oc1ccc(Oc2ncc(C(F)(F)F)cc2Cl)cc1 (stereo not drawn) | inactive | inactive | inactive | inactive | inactive | inactive | inactive | inactive | inactive | inactive
25 | C=CCOC(=O)C(=C)C | inactive | inactive | inactive | inactive | inactive | inactive | inactive | inactive | inactive | –
26 | C=C[Si](OCCOC)(OCCOC)OCCOC | inactive | inactive | – | inactive | inactive | – | inactive | inactive | inactive | inactive
27 | Cc1ccc2c(c1)C(=O)OC2=O | inactive | inactive | inactive | inactive | inactive | inactive | inactive | inactive | inactive | inactive
28 | Nc1ccc(N)c(Cl)c1 | inactive | inactive | inactive | inactive | inactive | 3.85 µM (active) and 27.3 µM (active) | inactive | inactive | inactive | inactive
29 | CC(C)[N+](C)(CCOC(=O)C1c2ccccc2Oc2ccccc21)C(C)C | inactive | inactive | inactive | inactive | inactive | inactive | inactive | inactive | inactive | inactive
30 | Cc1ccc(C(C)(C)C)cc1 | inactive | inactive | – | inactive | inactive | inactive | inactive | inactive | inactive | inactive
31 | CNC[C@H](O)c1ccc(O)c(O)c1 | inactive | inactive | inactive | inactive | inactive | inactive | inactive | inactive | inactive | inactive
32 | [O-]/[N+](=N\O)c1ccccc1 | inactive | inactive | inactive | inactive | inactive | inactive | inactive | inactive | inactive | inactive
33 | CCC(Cc1c(I)cc(I)c(N)c1I)C(=O)O (stereo not drawn) | inactive | inactive | inactive | inactive | inactive | inactive | inactive | inactive | inactive | inactive
34 | CCCCCC1C(=O)CCC1CC(=O)OC (stereo not drawn) | inactive | inactive | inactive | inactive | inactive | inactive | inactive | inactive | inactive | –
35 | C[C@]12CC[C@@H]3c4ccc(O)cc4CC[C@H]3[C@@H]1CC[C@H]2O | 15.6 µM (active) and 27.3 µM (active) | inactive | – | – | – | 27.8 µM (active) and 27.3 µM (active) | inactive | inactive | inactive | inactive
36 | CC(=O)OC(C)C | inactive | inactive | inactive | inactive | inactive | inactive | inactive | inactive | inactive | inactive
37 | CC(C)(C)c1cccc(C(C)(C)C)c1O | inactive | inactive | – | inactive | inactive | 16.8 µM (active) and 15.4 µM (active) | inactive | inactive | inactive | –
38 | Clc1ccc(Sc2cc(Cl)c(Cl)cc2Cl)cc1 | inactive | inactive | inactive | inactive | inactive | 1.68 µM (active) and 864 nM (active) | inactive | inactive | inactive | inactive
39 | C=CN1CCCC1=O | inactive | inactive | inactive | inactive | inactive | – | inactive | inactive | inactive | inactive
40 | Nc1ccc2c(c1)C(=O)c1ccccc1C2=O | – | 4.77 µM (active) and 7.7 µM (active) | inactive | inactive | inactive | 268 nM (active) and 386 nM (active) | inactive | inactive | inactive | inactive
41 | OCCNCCO | – | inactive | 19.3 µM (active) and inactive | inactive | inactive | inactive | inactive | inactive | inactive | inactive
42 | Cc1cccc(Nc2ccccc2C(=O)O)c1C | – | inactive | inactive | inactive | inactive | – | inactive | inactive | inactive | inactive
43 | CCCCCCCC/C=C\CCCCCCCC(=O)O | – | inactive | inactive | inactive | inactive | inactive | inactive | inactive | inactive | –
44 | O=C(O)CCCC(=O)O | – | inactive | inactive | inactive | inactive | inactive | inactive | inactive | inactive | inactive
45 | O=S1(=O)CCCO1 | – | inactive | inactive | inactive | inactive | inactive | inactive | inactive | inactive | inactive
46 | CCc1cccc2c3c([nH]c12)C(CC)(CC(=O)O)OCC3 (stereo not drawn) | – | inactive | inactive | inactive | inactive | – | inactive | inactive | inactive | inactive
